TCR CD3 inh: human TCR-CD3 binding inhibition; TAMRA-labeled TCR probe fluorescence, biochemical; inhibition, % at 9.4 µM; actives 0.37% (n = 360,000);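 further: recombinant mutant TCR 2C K166C tagged with TAMRA read by polarization; 0% = receptor in buffer alone and 100% = receptor with positive control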
PAD4 FP inh: inhibitors of human PAD4 | recombinant PAD4, RCA probe fluorescence polarization | inhibition, % at 6.36 µM | Q9UM07 | actives 0.41% (n = 330,000);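 active means percent inhibition above a cutoff equal to the mean of all tested compounds plus 3 SD, cut at about 15% in these data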;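 further: 0% = PAD4 with RCA probe and DMSO and 100% = probe without PAD4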
Target sequence (Q9UM07 whole entry, looked up): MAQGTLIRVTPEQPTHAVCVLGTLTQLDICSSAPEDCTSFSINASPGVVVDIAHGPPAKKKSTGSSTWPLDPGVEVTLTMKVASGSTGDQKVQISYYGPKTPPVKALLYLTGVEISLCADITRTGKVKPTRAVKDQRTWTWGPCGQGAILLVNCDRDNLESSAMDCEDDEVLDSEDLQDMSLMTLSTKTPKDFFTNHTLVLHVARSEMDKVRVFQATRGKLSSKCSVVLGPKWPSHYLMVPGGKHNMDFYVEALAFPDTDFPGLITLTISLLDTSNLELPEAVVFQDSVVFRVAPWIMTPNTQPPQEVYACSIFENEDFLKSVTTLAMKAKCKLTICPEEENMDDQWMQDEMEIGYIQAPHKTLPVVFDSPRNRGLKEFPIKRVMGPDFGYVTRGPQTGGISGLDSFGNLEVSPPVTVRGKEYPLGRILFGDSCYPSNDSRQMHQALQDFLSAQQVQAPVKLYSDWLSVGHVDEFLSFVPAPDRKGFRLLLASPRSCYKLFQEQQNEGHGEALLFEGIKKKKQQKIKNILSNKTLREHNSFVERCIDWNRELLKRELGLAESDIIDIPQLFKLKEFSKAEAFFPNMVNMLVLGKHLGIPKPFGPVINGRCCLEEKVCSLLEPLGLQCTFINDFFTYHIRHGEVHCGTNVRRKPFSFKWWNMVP
PRMT1 inh: inhibitors of human PRMT1; Q99873; recombinant PRMT1, activity-based probe fluorescence polarization; inhibition, % at 2.79 µM; actives 1.3% (n = 370,000); AID 652257;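 active means inhibition above about 21% made by adding two undisclosed values, limit read from the data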
SIAE primary: inhibitors of human sialic acid acetylesterase SIAE; Q9HAT2; SIAE FP-Rh probe binding, fluorescence polarization; inhibition, % at 9.66 µM; actives 0.69% (n = 370,000);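 active means inhibition above a cutoff: mean of compounds within the control limits plus 3 SD of those, cut at about 17% in these data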;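 further: 0% = plate median of compound wells and 100% = probe without SIAE protein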
Fam108B counter: blocks mouse Fam108B hydrolase in RBBP9 counter-screen; AID 1947; actives 0.33% (n = 300,000); recombinant Fam108B, FP-Rh probe fluorescence polarization; inhibition, % at 9.51 µM;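 active means inhibition above the screen mean inhibition plus 3 SD, computed separately per campaign, cut at about 18% in these data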;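 further: inhibitors lower polarization as less probe binds the enzyme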
PME-1 primary: PME-1 (human) inhibition | recombinant PME-1, FP-Rh probe fluorescence polarization | actives 0.53% (n = 320,000) | inhibition, % at 5.9 µM | Q9Y570;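 active means inhibition above the campaign mean of all compounds plus 3 SD, cut at about 26% in these data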;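 further: competitive labeling of PME-1 active site by serine hydrolase directed probe; 0% = PME-1 with DMSO and 100% = wells lacking PME-1 enzyme; inhibitors block probe labeling so polarization falls and inhibition rises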
BSA TAMRA ctr: interferes with TAMRA-BSA probe, flagging TCR-CD3 hits; actives 10% (n = 1,200); inhibition, % at 9.4 µM; AID 652035; shares compounds with TCR CD3 inh; TAMRA-labeled BSA probe fluorescence counterscreen; in the data active means inhibition above about 23%;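 further: 0% = buffer low control and 100% = reference high control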
TCR-CD3 inh conf: TCR-CD3 interaction inhibition, confirmation; shares compounds with TCR CD3 inh; TAMRA-labeled TCR probe fluorescence binding assay; inhibition, % at 9.4 µM; actives 48% (n = 1,200); AID 652036
* = called active by the depositor. An excerpt weighted towards active compounds, which were near 2.6% of everything screened. Unless noted, no stated cut-off is given here; in the data, active means inhibition above about 19%; inactive means the rest.

C/C(=N\NC(=O)COc1ccccc1-c1ccccc1)c1ccc(O)cc1O was read as TCR CD3 inh 19*, PAD4 FP inh 0, PRMT1 inh 1, SIAE primary 7, Fam108B counter -1, PME-1 primary 12, BSA TAMRA ctr -12 and TCR-CD3 inh conf 29*.
For CCC[C@H]1[C@@H](N(C)Cc2cccs2)CC[C@@]23CCCN2C(=O)CCC[C@@H]13 the results were PRMT1 inh 0 and SIAE primary -1.
Screening COc1cc([N+](=O)[O-])cc(/C=N/NC(=O)c2cc(-c3ccccc3)nc3ccccc23)c1O returned TCR CD3 inh 24*, PAD4 FP inh -7, PRMT1 inh -5, SIAE primary -4, Fam108B counter 2, PME-1 primary -7, BSA TAMRA ctr 10 and TCR-CD3 inh conf 8.
For O=C(c1cccc(Cl)c1)N1CCCc2ccccc21 the results were TCR CD3 inh 28*, PAD4 FP inh 1, PRMT1 inh -1, SIAE primary -3, Fam108B counter -1, PME-1 primary -4, BSA TAMRA ctr 28* and TCR-CD3 inh conf 16.
Screening O=C(N/N=C/C1=C(N2CCOCC2)C(=C\c2ccccc2)/CC1)Nc1ccccc1 returned TCR CD3 inh -4, PAD4 FP inh -1, PRMT1 inh 2, SIAE primary 4, Fam108B counter 0 and PME-1 primary 1.
O=C(c1ccccc1)C1CCN(c2ncnc3sccc23)CC1 was read as PRMT1 inh -5 and SIAE primary -1.
For Cc1cccc(/C=N/NC(=O)c2c(-c3ccccc3)noc2C)c1O the results were TCR CD3 inh 24*, PAD4 FP inh 5, PRMT1 inh -4, SIAE primary 5, Fam108B counter 5, PME-1 primary 1, BSA TAMRA ctr -7 and TCR-CD3 inh conf 18.
Screening Clc1ccc([C@H]2OC[C@@]3(CNCc4ccc5c(c4)OCO5)CS[C@H](c4ccc(Cl)cc4)N23)cc1 returned PRMT1 inh 4 and SIAE primary 2.
Screening COc1cc(/C=N/NC(=O)COc2ccc(Cl)cc2)ccc1OS(=O)(=O)c1ccc(C)cc1 returned TCR CD3 inh 57*, PAD4 FP inh 0, PRMT1 inh -2, SIAE primary 1, Fam108B counter 7, PME-1 primary 14, BSA TAMRA ctr 13 and TCR-CD3 inh conf 36*.
Screening COc1cc(OC)cc(C(=O)N/N=C/c2ccc(OC)c(COc3ccc4ccccc4c3)c2)c1 returned TCR CD3 inh 40*, PAD4 FP inh -4, PRMT1 inh -2, SIAE primary -84, Fam108B counter -41, PME-1 primary -52, BSA TAMRA ctr 9 and TCR-CD3 inh conf 35*.
`CCCC1CCC2(CC1)CCC2OC(=S)Nc1cccc(C(F)(F)F)c1` (stereo not given) gave PRMT1 inh 2 and SIAE primary -1.
`CCCc1nnc(NC(=O)CS(=O)(=O)c2ccccc2)s1` gave TCR CD3 inh 30*, PAD4 FP inh -3, PRMT1 inh 0, SIAE primary -5, Fam108B counter 2, PME-1 primary 3, BSA TAMRA ctr -1 and TCR-CD3 inh conf 1.
`Cc1cc(C)nc(/N=c2/ssnc2Cl)c1` gave TCR CD3 inh 4, PAD4 FP inh 0, PRMT1 inh 7, SIAE primary -1, Fam108B counter 4 and PME-1 primary 2.
For Nc1cc2cccnc2cc1Cl the results were TCR CD3 inh 19*, PRMT1 inh 13, SIAE primary -3, BSA TAMRA ctr -4 and TCR-CD3 inh conf 4.
For N#Cc1cccc(C(=O)N2CCC(Oc3cccnc3)CC2)c1 the results were PRMT1 inh -6 and SIAE primary -2.
Screening CS(=O)(=O)Nc1ccc(-c2n[nH]c(=S)n2-c2ccccc2)cc1 returned TCR CD3 inh 37*, PAD4 FP inh 4, PRMT1 inh -3, SIAE primary -5, Fam108B counter 2, PME-1 primary -1, BSA TAMRA ctr 3 and TCR-CD3 inh conf 0.
`N#Cc1ccc(CCc2ccccc2)[nH]c1=O` gave TCR CD3 inh -1, PRMT1 inh -2 and SIAE primary 0.
For Oc1ccc(-c2csc(-c3cccnc3)n2)cc1O the results were TCR CD3 inh 22*, PAD4 FP inh 5, PRMT1 inh 7, SIAE primary -4, Fam108B counter -4, PME-1 primary -6, BSA TAMRA ctr -8 and TCR-CD3 inh conf 16.
`CCn1c(COc2ccc(C)cc2)nnc1SCC(=O)Nc1ccc(Oc2ccccc2)cc1` gave PRMT1 inh -1 and SIAE primary 0.
`CC(C)c1ccc(NC(=O)O[C@@H]2CC[C@@]34CCCN3C(=O)CCC[C@H]4C2)cc1` gave PRMT1 inh 1 and SIAE primary 1.
Screening C[C@@H]1CN([C@H](C)CO)C(=O)c2cc(NC(=O)Nc3cccc4ccccc34)ccc2O[C@H]1CN(C)Cc1ccc(C(F)(F)F)cc1 returned TCR CD3 inh 25*, PAD4 FP inh -2, PRMT1 inh -3, SIAE primary -66, BSA TAMRA ctr -2 and TCR-CD3 inh conf 4.
Screening CCN(CC)C(=O)CC[C@H]1CC[C@]2(CCCN(Cc3ccc(N(C)C)cc3)C2)O1 returned PRMT1 inh -1 and SIAE primary 4.
`CSc1nnc(-c2ccccc2)c(-c2ccccc2)n1` gave TCR CD3 inh 3, PAD4 FP inh -3, PRMT1 inh 0, SIAE primary -4, Fam108B counter 1 and PME-1 primary -5.
Screening C=CCN1C(=O)[C@H](CC(=O)NCc2cccc3ccccc23)[C@@]2(C(=O)OCC)CCCC=C12 returned PRMT1 inh 6 and SIAE primary -2.
Cc1cccc(NC(=O)NNC(=O)c2cc3ccccc3cc2O)c1C was read as TCR CD3 inh 24*, PAD4 FP inh -3, PRMT1 inh 1, SIAE primary 3, Fam108B counter -1, PME-1 primary -1, BSA TAMRA ctr -1 and TCR-CD3 inh conf 20*.
`Oc1ccc(-c2csc(Nc3ccc4c(c3)OCO4)n2)c(O)c1` gave TCR CD3 inh 3, PRMT1 inh 1 and SIAE primary 13.

From PubChem BioAssay
